Assay results taken from PubChem BioAssay (NCI).
“And” between values parts separate entries of the source, which are not always exact repeats. Identical values can stand only once. Compounds without any hit were thinned out: in the full panel of roughly 83,000, 20% have a hit.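 Cell lines were cultured in 96-well plates, exposed to a single compound concentration, and assessed for percent growth 48 hours later.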 The source made the active and inactive calls. How the source made its calls: active means growth percent below 10; inactive means the rest.

Legend:
Test in all cases: NCI-60 one-dose screen, 48 h (100 = growth as untreated, 0 = no growth, -100 = all killed)
Conditions in all cases: 10 µM unless noted
[1] = tested on: NCI-H23 lung
[2] = tested on: NCI-H226 lung
[3] = tested on: NCI-H322M lung
[4] = tested on: HOP-62 NSCLC
[5] = tested on: NCI-H460 lung
[6] = tested on: HOP-92 NSCLC
[7] = tested on: NCI-H522 lung
[8] = tested on: A549/ATCC NSCLC
[9] = tested on: 786-0 renal
[10] = tested on: COLO 205 colon
[11] = tested on: DU-145 prostate
[12] = tested on: K-562 leukemia
[13] = tested on: MALME-3M melanoma
[14] = tested on: MDA-MB-231 breast
[15] = tested on: RXF 393 renal
[16] = tested on: SF-268 CNS
[17] = tested on: SF-295 CNS
[18] = tested on: SF-539 CNS
[19] = tested on: UACC-257 melanoma
[20] = tested on: M14 melanoma

CC1=CC=C(NC(=O)/C=C/c2ccccc2)CC1Nc1nccc(-c2cccnc2)n1 (stereo not given)
growth [1]: 69% (inactive)
growth [2]: 66% (inactive)
growth [3]: 67.2% (inactive)
growth [4]: 54.8% (inactive)
growth [5]: 66.9% (inactive)
growth [6]: 60.3% (inactive)
growth [7]: 69% (inactive)
growth [8]: 42.4% (inactive)
growth [9]: 15.9% (inactive)
growth [10]: 26.7% (inactive)
growth [11]: 30.9% (inactive)
growth [12]: 10.2% (inactive)
growth [13]: 45.2% (inactive)
growth [14]: 51.5% (inactive)
growth [15]: 0.475% (active)
growth [16]: 54% (inactive)
growth [17]: 44.1% (inactive)
growth [18]: 14% (inactive)
growth [19]: 8.14% (active)
growth [20]: 23.7% (inactive)

Cc1n(Cc2ccc3ccccc3c2)c(Cl)c(Cl)[n+]1Cc1ccc2ccccc2c1
growth [1]: 25.6% (inactive)
growth [2]: 47.1% (inactive)
growth [3]: 76.2% (inactive)
growth [4]: 59.6% (inactive)
growth [5]: 33.5% (inactive)
growth [6]: -11.3% (active)
growth [7]: 16.9% (inactive)
growth [8]: 81.4% (inactive)
growth [9]: 50.2% (inactive)
growth [10]: -46.6% (active)
growth [11]: 48.3% (inactive)
growth [12]: 9.4% (active)
growth [13]: -0.456% (active)
growth [14]: 10.6% (inactive)
growth [15]: 43.3% (inactive)
growth [16]: 34.9% (inactive)
growth [17]: 67.8% (inactive)
growth [18]: 54.4% (inactive)
growth [19]: -13.6% (active)
growth [20]: 10.9% (inactive)

COc1ccc(-c2ccccc2)cc1-c1c(Nc2cc(Cl)cc(Cl)c2O)c(=O)c1=O
growth [1]: 2.65% (active)
growth [2]: 19.3% (inactive)
growth [3]: 11.3% (inactive)
growth [4]: 2.04% (active)
growth [5]: 7.61% (active)
growth [6]: -24.5% (active)
growth [7]: -19.6% (active)
growth [8]: 8.72% (active)
growth [9]: 17.3% (inactive)
growth [10]: 48.1% (inactive)
growth [11]: 20.5% (inactive)
growth [12]: 13.5% (inactive)
growth [13]: -19.4% (active)
growth [14]: 15% (inactive)
growth [15]: -13% (active)
growth [16]: 18.3% (inactive)
growth [17]: -6.58% (active)
growth [18]: 12.7% (inactive)
growth [19]: 2.86% (active)
growth [20]: 24.6% (inactive)

CC1=C2[C@@H](CC1)[C@]1(C)O[C@@](C3CC3)(C[C@H]1OC(=O)CO)[C@H]2OC(=O)/C=C/c1ccccc1
growth [1]: 103% (inactive)
growth [2]: 86.7% (inactive)
growth [3]: 82.2% (inactive)
growth [4]: 89.6% (inactive)
growth [5]: 90.7% (inactive)
growth [6]: 82.2% (inactive)
growth [7]: 88.4% (inactive)
growth [8]: 79% (inactive)
growth [9]: 73.2% (inactive)
growth [10]: 116% (inactive)
growth [11]: 105% (inactive)
growth [12]: 79.4% (inactive)
growth [13]: 90.9% (inactive)
growth [14]: 81.2% (inactive)
growth [15]: 38.4% (inactive)
growth [16]: 41% (inactive)
growth [17]: 100% (inactive)
growth [18]: 109% (inactive)
growth [19]: 92.1% (inactive)
growth [20]: 96.4% (inactive)

COc1ccc(-c2[nH]c3ccccc3c2-c2ccc(OC)cc2)cc1
growth [1]: 53% (inactive)
growth [2]: 112% (inactive)
growth [3]: 84.2% (inactive)
growth [4]: 51.9% (inactive)
growth [5]: 43.2% (inactive)
growth [6]: 42.6% (inactive)
growth [7]: 55.6% (inactive)
growth [8]: 75.7% (inactive)
growth [9]: 51.7% (inactive)
growth [10]: 75.3% (inactive)
growth [11]: -30.6% (active)
growth [12]: 3.69% (active)
growth [13]: 73.3% (inactive)
growth [14]: 52.6% (inactive)
growth [15]: 51.9% (inactive)
growth [16]: 61.4% (inactive)
growth [17]: 50.2% (inactive)
growth [18]: 45.3% (inactive)
growth [19]: 72% (inactive)
growth [20]: 34.9% (inactive)

CC[C@]1(O)CC2CN(CCc3c([nH]c4ccccc34)C(C(=O)OC)(c3cc4c(cc3OC)N(C=O)[C@H]3[C@@](O)(C(=O)OC)[C@H](OC(C)=O)[C@]5(CC)[C@@H]6C[C@@H]6CN6CC[C@]43[C@@H]65)C2)C1 (stereo not given in full)
growth [1]: 6.32% (active)
growth [2]: 19.3% (inactive)
growth [3]: 73.9% (inactive)
growth [4]: 22.5% (inactive)
growth [5]: 3.37% (active)
growth [6]: -0.4% (active)
growth [7]: -21.4% (active)
growth [8]: 17.9% (inactive)
growth [9]: 5.62% (active)
growth [10]: -87.9% (active)
growth [11]: -41.4% (active)
growth [12]: 27.5% (inactive)
growth [13]: 34.2% (inactive)
growth [14]: -27.5% (active)
growth [15]: 32.9% (inactive)
growth [16]: 15.3% (inactive)
growth [17]: -4.56% (active)
growth [18]: 0.385% (active)
growth [19]: 53.2% (inactive)
growth [20]: -31.6% (active)

O=C1/C(=C/c2ccc(-c3ccccc3C(F)(F)F)o2)SC(=S)N1CCc1ccc(O)cc1
growth [1]: 78.2% (inactive)
growth [2]: 90.2% (inactive)
growth [3]: 75.6% (inactive)
growth [4]: 50.2% (inactive)
growth [5]: 48.3% (inactive)
growth [6]: 61% (inactive)
growth [7]: -11% (active)
growth [8]: 45.7% (inactive)
growth [9]: 65% (inactive)
growth [10]: 48.1% (inactive)
growth [11]: 66.2% (inactive)
growth [12]: 17.5% (inactive)
growth [13]: 32.2% (inactive)
growth [14]: 67% (inactive)
growth [15]: 71.2% (inactive)
growth [16]: 51.4% (inactive)
growth [17]: 54.4% (inactive)
growth [18]: 54.2% (inactive)
growth [19]: 67% (inactive)
growth [20]: 34.4% (inactive)

COc1cc(NS(=O)(=O)C(C)C)cc(-c2cc(-c3ccc(N4CCNCC4)cc3)cnc2N)c1
growth [1]: 84.1% (inactive)
growth [2]: 61.1% (inactive)
growth [3]: 91% (inactive)
growth [4]: 103% (inactive)
growth [5]: 97.1% (inactive)
growth [6]: 61.8% (inactive)
growth [7]: 52.8% (inactive)
growth [8]: 76.9% (inactive)
growth [9]: 45.1% (inactive)
growth [10]: 84.4% (inactive)
growth [11]: 90.8% (inactive)
growth [12]: 5.48% (active)
growth [13]: 79.6% (inactive)
growth [14]: 89.8% (inactive)
growth [15]: 41% (inactive)
growth [16]: 70.3% (inactive)
growth [17]: 91.7% (inactive)
growth [18]: 58.3% (inactive)
growth [19]: 91.4% (inactive)
growth [20]: 58.6% (inactive)

Cc1nc(Nc2ncc(C(=O)Nc3c(C)cccc3Cl)s2)cc(N2CCN(CCO)CC2)n1
growth [1]: 46.6% (inactive) and 32.6% (inactive)
growth [2]: 31.9% (inactive) and 45.6% (inactive)
growth [3]: 0.803% (active)
growth [4]: 12% (inactive)
growth [5]: 74.3% (inactive) and 42.7% (inactive)
growth [6]: -21.5% (active) and -11.5% (active)
growth [7]: -1.57% (active)
growth [8]: 25.1% (inactive) and 6.75% (active)
growth [9]: 22.2% (inactive) and 9.13% (active)
growth [10]: -1.08% (active) and -9.83% (active)
growth [11]: 10.2% (inactive) and 12.5% (inactive)
growth [12]: 7.66% (active)
growth [13]: 51.4% (inactive) and 31.2% (inactive)
growth [14]: 11.2% (inactive) and 8.95% (active)
growth [15]: -18.9% (active) and -46.2% (active)
growth [16]: 28.4% (inactive) and 30.3% (inactive)
growth [17]: 57.4% (inactive) and 37.3% (inactive)
growth [18]: 18.8% (inactive) and -9.03% (active)
growth [19]: 79.1% (inactive) and 48.4% (inactive)
growth [20]: 42.4% (inactive) and 17.5% (inactive)

N#Cc1c(N)nnn1Cc1cc(=O)oc2ccc(O)cc12
growth [1]: 106% (inactive)
growth [2]: 95.7% (inactive)
growth [3]: 110% (inactive)
growth [4]: 106% (inactive)
growth [5]: 107% (inactive)
growth [6]: 95.7% (inactive)
growth [7]: 89.6% (inactive)
growth [8]: 98.7% (inactive)
growth [9]: 106% (inactive)
growth [10]: 118% (inactive)
growth [11]: 108% (inactive)
growth [12]: 96.1% (inactive)
growth [13]: 108% (inactive)
growth [14]: 112% (inactive)
growth [15]: 98.8% (inactive)
growth [16]: 103% (inactive)
growth [17]: 102% (inactive)
growth [18]: 104% (inactive)
growth [19]: 101% (inactive)
growth [20]: 105% (inactive)

Nc1ncc(-c2ccc3ncnc(N4CCc5ccc(Cl)cc54)c3c2)cc1C(F)(F)F
growth [1]: 35.4% (inactive)
growth [2]: 20.5% (inactive)
growth [3]: 7.25% (active)
growth [4]: 17.3% (inactive)
growth [5]: 18.1% (inactive)
growth [6]: -7.6% (active)
growth [7]: 14.1% (inactive)
growth [8]: 13.5% (inactive)
growth [9]: 8.59% (active)
growth [10]: 7.3% (active)
growth [11]: 17.6% (inactive)
growth [12]: 30.5% (inactive)
growth [13]: -0.57% (active)
growth [14]: 21.8% (inactive)
growth [15]: -38.8% (active)
growth [16]: 22.4% (inactive)
growth [17]: 19.3% (inactive)
growth [18]: 2.93% (active)
growth [19]: 29.3% (inactive)
growth [20]: 26.7% (inactive)

Cc1c(C(=O)OCCCCOC(=O)c2c(C)n(C)c3scc[n+]23)[n+]2ccsc2n1C
growth [1]: 101% (inactive)
growth [2]: 91.1% (inactive)
growth [3]: 112% (inactive)
growth [4]: 109% (inactive)
growth [5]: 108% (inactive)
growth [6]: 88.9% (inactive)
growth [7]: 99.6% (inactive)
growth [8]: 90.2% (inactive)
growth [9]: 112% (inactive)
growth [10]: 119% (inactive)
growth [11]: 107% (inactive)
growth [12]: 92% (inactive)
growth [13]: 105% (inactive)
growth [14]: 97.9% (inactive)
growth [15]: 103% (inactive)
growth [16]: 108% (inactive)
growth [17]: 93.2% (inactive)
growth [18]: 105% (inactive)
growth [19]: 96.5% (inactive)
growth [20]: 110% (inactive)

CCCCCO/N=C\c1c2c(O)c3c(O)c(C)c4c(c3c1O)C(=O)C(C)(O/C=C\C(OC)C(C)C(OC(C)=O)C(C)C(O)C(C)C(O)C(C)/C=C\C=C(\C)C(=O)N2)O4 (stereo not given)
growth [1]: 19.7% (inactive)
growth [2]: 26.9% (inactive)
growth [3]: 53.2% (inactive)
growth [4]: 34.7% (inactive)
growth [5]: 5.62% (active)
growth [6]: -5.96% (active)
growth [7]: 6.3% (active)
growth [8]: 20.9% (inactive)
growth [9]: 31.6% (inactive)
growth [10]: 2.86% (active)
growth [11]: 36% (inactive)
growth [12]: 17.6% (inactive)
growth [13]: 41.2% (inactive)
growth [14]: 31.4% (inactive)
growth [15]: 36.6% (inactive)
growth [16]: 31.2% (inactive)
growth [17]: 7.23% (active)
growth [18]: 37.3% (inactive)
growth [19]: 8.59% (active)
growth [20]: 28.2% (inactive)
